# In PubChem BioAssay AID504332 (National Center for Advancing Translational Sciences (NCATS), 2011):
# Among all 350,000 compounds or so, about 31,000 (8.9%) were called active. Roughly 15% stayed inconclusive and do not appear here. This excerpt belongs to a sample that is enriched for actives. Values without a mark were called inactive. Calls come from the whole dose curve; as a rule, active = well fitted inhibition curve with a large enough effect; inconclusive = small, poorly fitted or top-dose-only effect; inactive = no such curve, though single readings can be large or run the other way.
# Target: Histone-lysine N-methyltransferase EHMT2 (Homo sapiens) (UniProt Q96KQ7)
# Sequence (Q96KQ7 913-1193 limits assumed): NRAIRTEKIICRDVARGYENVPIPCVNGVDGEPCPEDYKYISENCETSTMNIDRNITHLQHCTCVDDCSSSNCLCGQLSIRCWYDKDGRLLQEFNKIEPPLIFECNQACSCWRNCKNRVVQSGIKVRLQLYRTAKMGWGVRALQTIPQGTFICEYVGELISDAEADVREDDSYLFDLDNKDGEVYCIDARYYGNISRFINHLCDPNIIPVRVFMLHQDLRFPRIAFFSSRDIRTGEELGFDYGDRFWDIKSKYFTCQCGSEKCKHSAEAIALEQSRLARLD
# Assay: qHTS Assay for Inhibitors of Histone Lysine Methyltransferase G9a; note: nearly all actives have a fitted effect of over 75% in size
# Conditions: G9a H3K9 monomethylation, AlphaScreen, 2 h; series mostly up to 59 µM; activity, negative = inhibition: at the top concentration
# Method in brief: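 Step 1: enzyme (final 20 nM) with compound, 15 min RT. Step 2: substrate peptide 500 nM and SAM 20 uM, 2 h RT. Step 3: anti-H3K9me1 antibody and AlphaScreen beads, 10 min, then plate read.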
# % is set by controls: 0 for no effect and ±100 for the full control effect; potency is the fitted concentration of half-maximal effect.
SMILES,"activity, negative = inhibition",Potency
Cc1ccc(C(=O)OCC(=O)Nc2ccc(Cl)cn2)cc1S(=O)(=O)N1CCOCC1,-29% [at 102 µM],–
COc1ccc(Cn2ccnc2SCC(=O)NCc2ccco2)cc1,1.84%,–
CS(=O)(=O)Nc1ccccc1C(=O)OCC(=O)NC1CC1,15.6% [at 12.7 µM],–
Cn1c(=O)c2c(SCC(=O)N3CCc4ccccc43)nc(-c3ccc(Cl)cc3)nc2n(C)c1=O,0.591%,–
FC(F)(F)Oc1ccc(NC(=S)NCc2ccccc2)cc1,9.57% [at 102 µM],–
CCCN(CCC)CCCNC(=O)Cn1cc2c(n1)-c1c(oc(C(=O)N3CCCC3)c1C)CC2,-27.7%,–
O=C(Cn1ccc2cc(S(=O)(=O)N3CCCC3)ccc21)NCc1ccccc1,10.8% [at 102 µM],–
CCCc1nn2c(=O)cc(COC(=O)c3ccc(NC(=O)COc4ccc(F)cc4)cc3)nc2s1,11.8%,–
COC(=O)c1ccc(C(=O)OC)c(NC(=S)N2CCN(c3cc(Cl)ccc3C)CC2)c1,-9.2%,–
COc1ccc(/C=C/C(=O)c2cc(Br)ccc(=O)c2O)cc1,–,10 µM (active)
COc1ccc(Cl)cc1NC(=O)CN(C)C(=O)c1ccc2n[nH]nc2c1,15.9% [at 12.7 µM],–
COc1ccc(/C=C/C(=O)NC(=S)N2CCCC(C(N)=O)C2)cc1 (centres undefined),–,79.4 µM (active)
CN(CC(=O)NCC(c1ccccc1)N1CCCC1)S(=O)(=O)c1ccc(Cl)cc1 (centres undefined),-5.36% [at 12.7 µM],–
CCN1C(=O)[C@@H]2[C@@H](c3ccc(-c4cccc(Cl)c4)cc3)N3CCC[C@@]3(C(=O)OC)[C@@H]2C1=O,4.52% [at 2.33 µM],–
COc1ccc(C(=O)OCC(=O)N2CC(=O)Nc3ccccc32)cc1Br,-27.7% [at 102 µM],–
COc1ccc(OCC(=O)NNC(=O)c2cccc(C)c2)cc1,1.31% [at 102 µM],–
Cc1cccc(NC(=O)Cc2ccc(Br)cc2)n1,12.1% [at 0.501 µM],–
CCc1ccc2oc(-c3ccc(NC(=O)c4cc5ccccc5o4)cc3)nc2c1,6.7%,–
O=C(CN1CCCSc2ccccc21)N1CCN(S(=O)(=O)c2cccc(F)c2)CC1,15.4% [at 12.7 µM],–
CCC(C(=O)Nc1cccc(-c2nc3cccnc3s2)c1C)c1ccccc1 (centres undefined),8.59%,–
Cc1nc2ccccc2c(C)c1C(=O)c1ccc(F)cc1,–,50.1 µM (active)
O=C1c2ccccc2C(Nc2ccc3c(c2)OCCO3)N1Cc1ccco1 (centres undefined),–,39.8 µM (active)

SMILES,"activity, negative = inhibition",Potency
CC(=O)NC(c1cccs1)c1cc(Br)c2cccnc2c1O (centres undefined),7.81% [at 12.7 µM],–
CC(=O)c1ccccc1NC(=O)C1CC(=O)N(c2ccc3c(c2)OCCO3)C1 (centres undefined),5.62%,–
CCOc1ccc(-n2c(C)nc3c(cnn3-c3ccc(C)cc3)c2=O)cc1,11.5%,–
CCn1cc(NC(=O)Nc2ccc(OC)c(OC)c2)c(C(N)=O)n1,–,25.1 µM (active)
Nc1ncc(S(=O)(=O)Nc2ccc(OC(F)(F)F)cc2)cn1,1.47%,–
Cc1ccc2nc(N(CCN(C)C)C(=O)C3=COCCO3)sc2c1,–,79.4 µM (active)
O=C(NCCc1ccc(F)cc1)c1ccc2nccnc2c1,-12.4% [at 12.7 µM],–
CCc1cccc(NC(=O)C2CCCN(S(=O)(=O)c3ccc4[nH]c(=O)ccc4c3)C2)c1 (centres undefined),-12.2%,–
CCCc1c(C(=O)N/N=C(\C)CCc2ccc(OC)cc2)nnn1-c1nonc1N,20.9% [at 102 µM],–
CCOC(=O)C1=C(COC(=O)[C@H](C)NS(=O)(=O)c2ccccc2F)NC(=O)NC1C (some centres undefined),20.6% [at 2.33 µM],–
CCOC(=O)c1c(S(=O)(=O)N2CCCC(C(=O)NCc3cccc(C)c3)C2)c(C)n(C)c1C (centres undefined),5.95%,–
Cc1cc(=O)c2cc(C(=O)Nc3cccc(C)c3C)ccc2[nH]1,-8.29%,–
CN1CCN(S(=O)(=O)c2ccc(NC(=S)NC(=O)C3CC3)cc2)CC1,-24.7%,–
COc1cccc(NC(=O)CN(C)C(=O)c2ccccc2CCc2ccccc2)c1,3.17% [at 12.7 µM],–
O=c1c2cccnc2n(Cc2cccc(F)c2)c(=O)n1Cc1ccccc1Cl,43.8%,–
COc1ccc(C)cc1-n1c(-c2ccc(C)cc2)cc2c1CC(C)(C)CC2=O,13.1%,–
COCCN(CCOC)c1nc(N)c2c(N)nc3c(c2c1C#N)CC(=O)N3Cc1ccc(Cl)cc1,–,17.8 µM (active)
CCOc1cccc(-c2nnc(SCC(=O)NC3CC3)n2C)c1,-2.25% [at 102 µM],–
CCOc1ccc(/C=N\NC(=O)c2c(C)nc3cc(C)ccn23)cc1,18% [at 0.501 µM],–
O=C(NCc1ccccc1)c1cc(-c2cccc(Cl)c2)on1,-0.805%,–
COc1cc(OC)cc(C(=O)Nc2cc3nn(-c4ccccc4)nc3cc2Cl)c1,-33.1%,–
COc1cccc(CNC(=O)c2cc(=O)[nH]c3ccc(S(=O)(=O)N4CCCCC4)cc23)c1,-2.46%,–

SMILES,"activity, negative = inhibition",Potency
COc1cccc(C(=O)c2sc3nc(-c4ccccc4)cc(C(F)(F)F)c3c2N)c1,71%,–
O=C(CSc1nnc(-c2ccncc2)n1-c1ccccc1)Nc1ccc(Cl)c(Cl)c1,1.17%,–
O=C(CN1CCN(C(=O)c2cccc(F)c2)CC1)Nc1ccccc1F,–,56.2 µM (active)
C[C@H](C(=O)CC(=O)OC(C)(C)C)[C@H](O)c1ccc(C(F)(F)F)cc1,–,79.4 µM (active)
O=[N+]([O-])/C(N=Nc1ccccc1)=N\Nc1ccccc1,–,31.6 µM (active)
CC(C)c1ccc(NC(=O)Cn2ncc3ccccc32)cc1,16.2% [at 102 µM],–
Cc1cc2c(cc1C)C(c1cccc(OC(C)C)c1)CC(=O)N2 (centres undefined),-3.79%,–
COc1ccc(-c2nc3ccccc3c(=O)n2CCc2ccc(O)cc2)cc1,12.4% [at 102 µM],–
CCCCOc1ccc(Cl)cc1CSc1nncn1N,–,7.08 µM (active)
Cc1csc(=O)n1CC(=O)OCC(=O)N(CC(C)C)c1c(N)n(Cc2ccccc2)c(=O)[nH]c1=O,6.53% [at 102 µM],–
Cc1cccc(C)c1NC(=O)CNC(=O)C1CCCC1,26.8% [at 12.7 µM],–
COc1ccc(-c2cc(C(=O)NCCCN3CCCC3=O)c3ccccc3n2)cc1OC,15% [at 2.33 µM],–
COc1ccc(N(Cc2ccc(N(C)C)cc2)C(=O)c2ccc(S(C)(=O)=O)cc2)cc1,–,12.6 µM (active)
O=C(NCc1ccncc1)c1cccc(NS(=O)(=O)c2ccc(F)c(F)c2)c1,-0.45%,–
COc1ccc(-c2nc3c(c(SCC(=O)Nc4ccc(C(=O)O)cc4)n2)Cc2ccccc2O3)cc1,–,11.2 µM (active)
CCN(C(=O)Cn1c(=O)nc(-c2ccccc2)c2cc(Cl)ccc21)c1cccc(C)c1,24.8%,–
Cc1noc(NS(=O)(=O)c2ccc(N/C=C/C(=O)c3ccccc3)cc2)c1C,-38.3% [at 2.33 µM],–
O=C(CN1c2ccccc2S(=O)(=O)c2ccccc21)Nc1cccc(C(F)(F)F)c1,-10.5%,–
COc1cccc(C2/C(=C(/O)c3ccncc3)C(=O)C(=O)N2CCCN(C)C)c1 (centres undefined),-30.1% [at 102 µM],–
Cc1coc2c(O)cc3c(c12)OC1(N2CCCCC2)C(=O)NCCCC31 (centres undefined),–,7.94 µM (active)
